Out of some 390,000 compounds screened, about 35 (0.009%) were called active. About 6% were inconclusive and are not listed. This is one part of a sample in which actives are shown more often than they occur. Calls come from the whole dose curve; as a rule, active = well fitted inhibition curve with a large enough effect in the polarisation, with a control signal flat (not every such curve was filed as active); inconclusive = small, poorly fitted or top-dose-only effect, or effect the other way, or a change in a side signal; inactive = no such curve, though single readings can be large or run the other way; the % refers to the polarisation.
target: Peptidyl-prolyl cis-trans isomerase NIMA-interacting 1 (Homo sapiens) (UniProt Q13526); test: qHTS Assay to Find Inhibitors of Pin1; conditions: Pin1 FP peptide displacement, HiFluor488, 10 min; series mostly up to 115 µM; activity, negative = inhibition: at the top concentration
Text: NIH Molecular Libraries Probe Production Network [MLPCN]
NIH Chemical Genomics Center [NCGC]
The unique chemical properties of Pro allow for the adoption of two completely distinct amide bond conformations (cis and trans). Peptidyl-prolyl cis/trans isomerases (PPIases) are evolutionary conserved enzymes that catalyze cis/trans isomerization of peptidyl-prolyl peptide bonds. Distinct from all other PPIases such as cyclophilins and FK506-binding proteins (FKBPs), Pin1 binds a subset of phos.Ser/Thr-Pro-containing proteins using its protein-targeting WW domain and isomerizes only specific phos.Ser/Thr-Pro bonds, which cannot be effectively catalyzed by other known PPIases.
Pin1-catalyzed conformational regulation can control a spectrum of activities of many key regulators in diverse cellular processes such as cell growth, genotoxic and other stress responses, immune response, germ cell development, neuronal differentiation and survival. Pin1 has emerged as a novel molecular timer that modulates its multiple targets at various steps of a given cellular process to synergistically control the amplitude and duration of a cellular response or process. Importantly, Pin1 is tightly regulated by multiple levels and its deregulation has an important role in a growing number of pathological conditions, including cancer, Alzheimer's disease, aging, asthma and microbial infection, providing a potentially new therapeutic option.
The goal of this screen is to find small-molecule inhibitors of Pin1 using a fluorescence polarization competition assay. A HiFluor-488-labeled peptide binds to the active site of Pin1 and can be displaced by compounds. Compounds were screened as a concentration-titration series that ranged from 57 uM to 0.7 nM.
NCGC Assay Protocol Summary:
Pin1 (0.6 uM) was dispensed into black, solid 1536-well plates at 2 uL/well in 10 mM HEPES (pH 7.5), 10 mM NaCl, 0.01% Tween20, 1 mM DTT, and 1% glycerol. Then, 23 nL of compounds or DMSO were delivered to each well using a pin tool. Two uL of Pin1-1b-HiFluor488 peptide (10 mM HEPES (pH 7.5), 10 mM NaCl, 0.01% Tween20, 1 mM DTT, and 1% glycerol, 0.02 uM Pin1-1b-HiFluor488) was then dispensed, and plates were incubated at room temperature for 10 min. The plates were measured on a ViewLux plate reader for fluorescence polarization signal using a 480/20 nM nm excitation filter and 540/25 nM nm S and P emission filters with a 20 second exposure. The %Activity was determined from the corrected fluorescence polarization values. Unlabeled Pin1-1c peptide was used as a control (3.5 mM two-fold serial; 20 uM final concentration) along with a 1x (0.3 uM) and 0x (no-enzyme) Pin1 enzyme control to normalize %Activity of identified inhibitors; 0x enzyme values corresponded to 100%Activity (full inhibition), while 1x Pin1 enzyme values were used to normalize 0%Activity (no inhibition).
Concentration-response curves were fitted to the signals arising from the resulting fluorescence polarization. The concentration-effect curves were then classified based on curve quality (r2), response magnitude and degree of measured activity, and compounds were subsequently categorized based on their curve class.
Keywords: Peptidyl prolyl isomerase, Pin1, fluorescence polarization, MLSMR, MLPCN, NIH Roadmap, qHTS, NCGC

Peptidyl-prolyl cis-trans isomerase NIMA-interacting 1 (Homo sapiens), sequence (Q13526 whole entry, looked up): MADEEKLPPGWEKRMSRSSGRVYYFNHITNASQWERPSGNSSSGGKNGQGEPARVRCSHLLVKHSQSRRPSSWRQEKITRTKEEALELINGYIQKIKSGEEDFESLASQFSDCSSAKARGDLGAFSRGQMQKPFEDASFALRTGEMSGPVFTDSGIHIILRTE

activity, negative = inhibition, inactive:
Brc1ccc2c(c1)NC(c1cccnc1)=NC(c1ccccc1)=N2 -8.22%
O=C(CN1c2ccccc2S(=O)(=O)c2ccccc21)Nc1cccc(C(F)(F)F)c1 4.41%
N#CN1CCC(NC(=O)c2ccc(F)cc2)CC1 -0.423%
N#CN1CCC(NS(=O)(=O)c2cccc(F)c2)C1 (stereo not drawn) -0.967%
COc1ccc(C(=O)N(Cc2ccccc2)Cc2ccc(OC)c(COc3ccc(NC(C)=O)cc3)c2)c(O)c1 2.36%
Cc1c(Cl)cccc1NC(=O)CCS(=O)(=O)c1ccc2c(c1)oc(=O)n2C 0.402%
CC(C)(C)NS(=O)(=O)c1cccc(Nc2nn3c(=O)c4ccccc4nc3s2)c1 102%
Cc1ccccc1CN1CCC(CNC(=O)c2cc3ccc4cccnc4c3[nH]2)CC1 2.12%
COc1ccc(N2CCN(S(=O)(=O)CCNC(=O)C(c3ccccc3)c3ccccc3)CC2)cc1 -3.85%
Cn1c(=O)oc2cc(S(=O)(=O)CCC(=O)NCCc3ccc(Cl)cc3)ccc21 -2.53%
CS(=O)(=O)c1ccc(-c2nnc(NC(=O)c3ccc4c(c3)OCCO4)o2)cc1 0.171%
O=C(CNC(=O)c1ccc(Cl)cc1Cl)OC(C(=O)Nc1cc(C(F)(F)F)ccc1Cl)c1ccccc1 (stereo not drawn) 36.8%
O=C(c1ccccc1F)N1CCC(c2nc3c(nnn3Cc3cccc(F)c3)c(=O)[nH]2)CC1 -1.2%
CC1CCCCN1S(=O)(=O)c1ccc(F)c(C(=O)Nc2ccccc2C(F)(F)F)c1 (stereo not drawn) -3.9%
Cc1ccc(CNc2ncnc3cc(-c4ccc5c(c4)OCO5)ccc23)o1 62%
COc1cccc(NC(=O)c2ccc3nc(CCc4ccccc4)oc3c2)c1 14.7%
CN(Cc1cncn1C)c1ncnc2ccc(-c3ccc4c(c3)OCO4)cc12 -0.072%
Oc1ccc(/C=C/c2c(F)cccc2F)c2cccnc12 0.14%
COc1ccc(Cn2cc(C(=O)c3ccc(C)cc3)c(=O)c3cc(OC)c(OC)cc32)cc1 8.62%
CCc1cc2c(cc3c(=O)n(CC(=O)N4CCN(c5cc(Cl)ccc5C)CC4)ncn32)s1 3.35%
O=S(=O)(c1ccc2nc(NCc3ccccc3Cl)ccc2c1)N1CCCCC1 44.9%
CCOC(=O)C1CCN(C(=O)CSc2c3c(nc4ccc(Cl)cc24)CCCC3)CC1 -0.165%
O=C(c1ccc2c(c1)N(Cc1ccccc1)C(=O)c1ccccc1S2(=O)=O)N1CCC(Cc2ccccc2)CC1 4.02%
O=C(COc1ccccc1)NCc1ccc2c(c1)CCN2C(=O)c1ccc(F)cc1 -3.72%
O=C(NC1CC(=O)N(c2ccc(F)cc2)C1)c1ccc(S(=O)(=O)N2CCCC2)cc1 (stereo not drawn) -9.06%
CCCCn1c(=O)c2oc3ccccc3c2n(CC(=O)Nc2ccccc2OC)c1=O -1.59%
Cc1ccc(NC(=O)c2cc3cc(C)ccc3n2C)cc1 -5.9%
Oc1ccc(Br)cc1C1C=C(c2ccc3c(c2)OCO3)NC(c2ccc(Cl)cc2)N1 (stereo not drawn) 52.8%
O=C(COc1ccccc1F)Nc1ccc(C(=O)OCc2cc(=O)n3nc(C4CC4)sc3n2)cc1 -6.29%
COc1ccc(Cn2ccn(CC(=O)Nc3cc(C)ccc3C)c(=O)c2=O)cc1 0.673%
O=C1C(F)N([S+](=O)([O-])c2ccc3c(c2)OCCO3)CCN1[S+](=O)([O-])c1c(F)cccc1F (stereo not drawn) 0.717%
CCN(Cc1ccccc1)C(=O)c1cn(-c2cccc(OC)c2)c(=O)c2ccccc12 -15.2%
Cc1ccc(CNC(=O)CSc2c(C)cnc3c2c(=O)n(C)c(=O)n3C)cc1 -9.06%
CN1C(=O)c2ccccc2Sc2ccc(NC(=O)Cc3ccc(Cl)cc3)cc21 26.7%
Cc1cc2c(cc3c(SCc4nc(-c5ccccc5)oc4C)nnc(C)n32)o1 8.69%
COc1ccc(CC(=O)N2CC(=O)Nc3ccc(Br)cc3C2c2ccc(F)cc2)cc1OC (stereo not drawn) -0.0112%
CCc1ccccc1NC(=O)c1ccc2nc(CCc3ccccc3)oc2c1 2.6%
Cc1noc(C)c1-c1ccc2ncnc(NCc3ccc4[nH]ccc4c3)c2c1 4.44%
O=C(NCc1ccccn1)[C@]1(C(F)(F)F)C[C@H](CCc2ccccc2)CCCO1 -0.539%
Cc1ccc(-c2nc3ccccn3c2Nc2ccc(F)cc2)o1 -7.84%
COc1cc(OC)cc(C(=O)Nc2cc3nn(-c4ccccc4)nc3cc2Cl)c1 1.15%
CCCN1CCC(=O)N(C(CSc2ccc(C)cc2)Cc2ccccc2)CC1 (stereo not drawn) 1.02%
COc1cccc(Cn2c(SCc3ccc(C(=O)N4CCC(C)CC4)cc3)nc3ccncc32)c1 5.45%
COc1ccc(CNC(=O)CSc2n[nH]c(-c3ccc(F)cc3)n2)cc1 -3.7%
CN(C)c1ccc(C(=O)NCC(=O)OC(C(=O)Nc2cc(C(F)(F)F)ccc2Cl)c2ccccc2)cc1 (stereo not drawn) -0.299%
N#Cc1nc(Nc2cccc(Cl)c2)nc(NC2CCCC2)n1 1.36%
CCc1ccc(CNC(=O)C2CCN(c3nn4cc(-c5ccc(F)cc5)nc4s3)CC2)cc1 0.155%
CCOc1ccccc1C(=O)Nc1ccc(S(=O)(=O)N2CCCCC2c2cccnc2)cc1 (stereo not drawn) 21.9%

Source: PubChem BioAssay AID504891 (National Center for Advancing Translational Sciences (NCATS), 2011)
